PubChem BioAssay (NCI)
The panel holds about 83,000 compounds, 20% with a hit somewhere; the sample as a whole holds those more often.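 Cell lines were cultured in 96-well plates, exposed to a single compound concentration, and assessed for percent growth 48 hours later.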 The source made the active and inactive calls. The calls were made as follows: active = growth percent below 10; inactive = the rest.

Key:
Assay in all cases: NCI-60 one-dose screen, 48 h (100 = growth as untreated, 0 = no growth, -100 = all killed)
Conditions in all cases: 10 µM unless noted
DU-145 prostate = tested on: DU-145 prostate
K-562 leukemia = tested on: K-562 leukemia
MALME-3M melanoma = tested on: MALME-3M melanoma
MDA-MB-231 breast = tested on: MDA-MB-231 breast
RXF 393 renal = tested on: RXF 393 renal
SF-268 CNS = tested on: SF-268 CNS
SF-295 CNS = tested on: SF-295 CNS
SF-539 CNS = tested on: SF-539 CNS
UACC-257 melanoma = tested on: UACC-257 melanoma
M14 melanoma = tested on: M14 melanoma
HCT-15 colon = tested on: HCT-15 colon
HT29 colon = tested on: HT29 colon
SNB-75 CNS = tested on: SNB-75 CNS
SNB-19 CNS = tested on: SNB-19 CNS
U251 CNS = tested on: U251 CNS
PC-3 prostate = tested on: PC-3 prostate
SK-MEL-5 melanoma = tested on: SK-MEL-5 melanoma
UACC-62 melanoma = tested on: UACC-62 melanoma
LOX IMVI melanoma = tested on: LOX IMVI melanoma
SK-MEL-28 melanoma = tested on: SK-MEL-28 melanoma

Measured: growth

Cc1ccc(/C=C/C(=O)Nc2ncc(Cc3ccc(F)cc3)s2)o1
inactive: DU-145 prostate 55.6% | K-562 leukemia 20.3% | MALME-3M melanoma 45.9% | MDA-MB-231 breast 77.7% | RXF 393 renal 66.9% | SF-268 CNS 53.3% | SF-295 CNS 35% | SF-539 CNS 48.2% | UACC-257 melanoma 76.3% | M14 melanoma 33.5% | HCT-15 colon 22% | HT29 colon 21.6% | SNB-75 CNS 52.1% | SNB-19 CNS 68.7% | U251 CNS 47.5% | PC-3 prostate 38.4% | SK-MEL-5 melanoma 45.3% | UACC-62 melanoma 31.5% | LOX IMVI melanoma 40.6% | SK-MEL-28 melanoma 59.7%

CCCCCN(CCCCC)CC(O)c1cc(C)c2ccc3cc(C(C)C)ccc3c2c1 (stereo not given)
inactive: MALME-3M melanoma 53.9% | SF-295 CNS 103% | UACC-257 melanoma 105% | M14 melanoma 20.3% | SNB-75 CNS 75.8% | PC-3 prostate 53.3% | SK-MEL-5 melanoma 79.1% | UACC-62 melanoma 91.3% | SK-MEL-28 melanoma 88.1%
active: DU-145 prostate -77.1% | K-562 leukemia -16.2% | MDA-MB-231 breast -47.6% | RXF 393 renal -88.2% | SF-268 CNS -61.7% | SF-539 CNS -78.3% | HCT-15 colon -86.3% | HT29 colon -43.9% | SNB-19 CNS 7.47% | U251 CNS -87.4% | LOX IMVI melanoma -93.9%

CC1(C)CC[C@]2(CO)CC[C@]3(C)[C@H](CC[C@@H]4[C@@]5(C)CCCNC(C)(C)[C@@H]5CC[C@]43C)[C@H]2[C@H]1O
inactive: DU-145 prostate 94.5% | MALME-3M melanoma 78.5% | MDA-MB-231 breast 91% | RXF 393 renal 92% | SF-268 CNS 94.9% | SF-295 CNS 105% | SF-539 CNS 74.9% | UACC-257 melanoma 82.5% | M14 melanoma 95.1% | HCT-15 colon 34.3% | HT29 colon 17.6% | SNB-75 CNS 80.1% | SNB-19 CNS 97.6% | U251 CNS 56.1% | PC-3 prostate 64.7% | SK-MEL-5 melanoma 92.8% | UACC-62 melanoma 95.9% | LOX IMVI melanoma 69.4% | SK-MEL-28 melanoma 93.9%
active: K-562 leukemia 8.95%

COc1ccc(/C=C/C(=O)c2ccc(NC(=O)CSc3nc4c([nH]3)c(=O)n(C)c(=O)n4C)cc2)cc1OC
inactive: DU-145 prostate 97.4% | K-562 leukemia 79.3% | MALME-3M melanoma 95.9% | MDA-MB-231 breast 84.4% | RXF 393 renal 87.5% | SF-268 CNS 83% | SF-295 CNS 92.6% | SF-539 CNS 80.1% | UACC-257 melanoma 87.4% | M14 melanoma 92.5% | HCT-15 colon 89% | HT29 colon 103% | SNB-75 CNS 82.3% | SNB-19 CNS 62.5% | U251 CNS 49.6% | PC-3 prostate 94.6% | SK-MEL-5 melanoma 92% | UACC-62 melanoma 81.4% | LOX IMVI melanoma 78.3% | SK-MEL-28 melanoma 95.7%

COc1ccccc1N(C(C)=O)C1=C(Cl)C(=O)c2ccccc2C1=O
active: K-562 leukemia -13.2% | RXF 393 renal -29.1% | SF-295 CNS -36% | SF-539 CNS -30.9% | UACC-257 melanoma -7.02% | HCT-15 colon 4.27% | HT29 colon 6.98% | U251 CNS 8.36% | PC-3 prostate 3.3% | SK-MEL-5 melanoma -69.9% | UACC-62 melanoma -35.3% | LOX IMVI melanoma 4.88%
inactive: DU-145 prostate 38.1% | MALME-3M melanoma 43.3% | MDA-MB-231 breast 10.5% | SF-268 CNS 30.1% | M14 melanoma 11.7% | SNB-75 CNS 24.8% | SNB-19 CNS 34% | SK-MEL-28 melanoma 21.2%

O=C(O)/C=C/C(=O)Nc1cccc(Cn2nnc3cc(Cl)c(Cl)cc32)c1
inactive: DU-145 prostate 119% | K-562 leukemia 91.3% | MALME-3M melanoma 97.5% | MDA-MB-231 breast 106% | RXF 393 renal 93.2% | SF-268 CNS 98.5% | SF-295 CNS 97% | SF-539 CNS 101% | UACC-257 melanoma 97.1% | M14 melanoma 102% | HCT-15 colon 95.3% | HT29 colon 110% | SNB-75 CNS 86.4% | SNB-19 CNS 100% | U251 CNS 103% | PC-3 prostate 102% | SK-MEL-5 melanoma 99.1% | UACC-62 melanoma 97.6% | LOX IMVI melanoma 97.3% | SK-MEL-28 melanoma 106%

O=C1c2cccc3cccc(c23)C(=O)N1C/C=C/c1ccc2c3c(cccc13)C(=O)N(CCO)C2=O
inactive: DU-145 prostate 70.4% | K-562 leukemia 79.9% | MALME-3M melanoma 75.5% | MDA-MB-231 breast 62.1% | RXF 393 renal 27.9% | SF-268 CNS 87.7% | SF-295 CNS 76.5% | SF-539 CNS 72.7% | UACC-257 melanoma 79.8% | M14 melanoma 87.8% | HCT-15 colon 75.3% | HT29 colon 87% | SNB-75 CNS 58.6% | SNB-19 CNS 88% | U251 CNS 71.1% | PC-3 prostate 51.2% | SK-MEL-5 melanoma 89.9% | UACC-62 melanoma 91.4% | LOX IMVI melanoma 87.3% | SK-MEL-28 melanoma 84.9%

CC(C)(C)n1cc(-c2ccnc(NCCNS(=O)(=O)c3ccc(O)cc3)c2)c(-c2cccc(O)c2)n1
inactive: DU-145 prostate 106% | K-562 leukemia 56.1% | MALME-3M melanoma 96.9% | MDA-MB-231 breast 111% | RXF 393 renal 108% | SF-268 CNS 94.4% | SF-295 CNS 101% | SF-539 CNS 95.3% | UACC-257 melanoma 99.1% | M14 melanoma 110% | HCT-15 colon 107% | HT29 colon 76.9% | SNB-75 CNS 74.4% | SNB-19 CNS 98.5% | U251 CNS 82.4% | PC-3 prostate 101% | SK-MEL-5 melanoma 79.7% | UACC-62 melanoma 101% | LOX IMVI melanoma 106% | SK-MEL-28 melanoma 98.9%

CCN(CC)Cc1cc(Nc2ccnc3cc(Cl)ccc23)ccc1O
inactive: DU-145 prostate 97.4% | K-562 leukemia 87.1% | MALME-3M melanoma 104% | MDA-MB-231 breast 72.3% | RXF 393 renal 97.4% | SF-268 CNS 77.8% | SF-295 CNS 93.4% | SF-539 CNS 85.6% | UACC-257 melanoma 112% | M14 melanoma 91.2% | HCT-15 colon 68% | HT29 colon 81.2% | SNB-75 CNS 83.4% | SNB-19 CNS 88.7% | U251 CNS 89.4% | PC-3 prostate 93.2% | SK-MEL-5 melanoma 96.7% | UACC-62 melanoma 92.7% | LOX IMVI melanoma 85.8% | SK-MEL-28 melanoma 94.9%

C=C(CNCCO)[C@@H]1CC[C@]2(CO)CC[C@]3(C)[C@H](CC[C@@H]4[C@@]5(C)CCC(N)C(C)(C)[C@@H]5CC[C@]43C)[C@@H]12 (stereo not given in full)
active: K-562 leukemia -43.3% | MALME-3M melanoma -75.1% | MDA-MB-231 breast 2.59% | SF-539 CNS -6.75% | UACC-257 melanoma -81.5% | M14 melanoma -70.2% | HT29 colon -22.4% | U251 CNS -78.5% | SK-MEL-5 melanoma -87.8% | UACC-62 melanoma 9.7% | LOX IMVI melanoma -67.8% | SK-MEL-28 melanoma -76.3%
inactive: DU-145 prostate 53% | RXF 393 renal 50.4% | SF-268 CNS 33.1% | SF-295 CNS 46.5% | HCT-15 colon 77% | SNB-75 CNS 43.5% | SNB-19 CNS 53.9% | PC-3 prostate 61.9%

Cc1[nH]c(C2CC(c3ccc(C(F)(F)F)c(F)c3)=NN2c2ccccc2)c(C)c1C(=O)NCC(F)(F)F (stereo not given)
inactive: DU-145 prostate 94.7% | K-562 leukemia 76% | MALME-3M melanoma 79.7% | MDA-MB-231 breast 88.8% | RXF 393 renal 80.8% | SF-268 CNS 84.7% | SF-295 CNS 87.1% | SF-539 CNS 94.4% | UACC-257 melanoma 97.6% | M14 melanoma 94.8% | HCT-15 colon 76.2% | HT29 colon 84.6% | SNB-75 CNS 82.5% | SNB-19 CNS 85.6% | U251 CNS 91% | PC-3 prostate 74.6% | SK-MEL-5 melanoma 95.7% | UACC-62 melanoma 75.5% | LOX IMVI melanoma 88.6% | SK-MEL-28 melanoma 96.9%

C=C1C(=O)O[C@H]2[C@H]1CC/C(COC(=O)c1ccc(C(=O)O)s1)=C\CC[C@@]1(C)O[C@@H]21
inactive: DU-145 prostate 18.6% | SF-268 CNS 24.2% | SF-295 CNS 81% | UACC-257 melanoma 52.7% | M14 melanoma 23.1% | SNB-75 CNS 71.2% | SNB-19 CNS 48% | U251 CNS 22.4% | PC-3 prostate 18.1% | SK-MEL-5 melanoma 91.4% | SK-MEL-28 melanoma 11.7%
active: K-562 leukemia 3.11% | MALME-3M melanoma 3.09% | MDA-MB-231 breast -3.52% | RXF 393 renal -56% | SF-539 CNS -25.7% | HCT-15 colon 4.14% | HT29 colon 7.91% | UACC-62 melanoma 3.21% | LOX IMVI melanoma -55.2%

Cc1ccc(/C=C(\C#N)n2nnc3cc(F)c(F)cc32)cc1
inactive: MALME-3M melanoma 33% | MDA-MB-231 breast 12% | SF-268 CNS 23.4% | SF-295 CNS 36.6% | UACC-257 melanoma 38% | HCT-15 colon 14.6% | SNB-19 CNS 31.9% | U251 CNS 24.4% | PC-3 prostate 21.3% | SK-MEL-5 melanoma 16.4% | UACC-62 melanoma 34.7% | SK-MEL-28 melanoma 39.5%
active: DU-145 prostate -3.37% | K-562 leukemia 4.34% | RXF 393 renal -0.406% | SF-539 CNS -25.5% | M14 melanoma -27.7% | HT29 colon 5.95% | SNB-75 CNS -15.2% | LOX IMVI melanoma -17.6%

CC(C)(C)n1cc(-c2ccnc(NCCCNS(=O)(=O)c3ccc(C(F)(F)F)cc3)c2)c(-c2cccc(F)c2)n1
inactive: DU-145 prostate 92.6% | K-562 leukemia 30.9% | MALME-3M melanoma 105% | MDA-MB-231 breast 93.8% | RXF 393 renal 92.2% | SF-268 CNS 87.2% | SF-295 CNS 94.7% | SF-539 CNS 74.1% | UACC-257 melanoma 94.4% | M14 melanoma 81.2% | HCT-15 colon 37.7% | HT29 colon 16.5% | SNB-75 CNS 66.6% | SNB-19 CNS 86.5% | U251 CNS 67.6% | PC-3 prostate 71.9% | SK-MEL-5 melanoma 78.9% | UACC-62 melanoma 89.4% | LOX IMVI melanoma 73.6% | SK-MEL-28 melanoma 96.9%

Clc1c(Cl)[n+](Cc2ccc3ccccc3c2)cn1Cc1ccc2ccccc2c1
inactive: DU-145 prostate 32.6% | SF-268 CNS 20.8% | SF-295 CNS 45.6% | SF-539 CNS 58.6% | HCT-15 colon 75.1% | SNB-75 CNS 10.3% | SNB-19 CNS 26.8% | SK-MEL-28 melanoma 16.1%
active: K-562 leukemia -3.01% | MALME-3M melanoma -14.1% | MDA-MB-231 breast 7.04% | RXF 393 renal -7.52% | UACC-257 melanoma -37.7% | M14 melanoma -31.9% | HT29 colon -69.4% | U251 CNS -82.6% | PC-3 prostate 3.79% | SK-MEL-5 melanoma -79.7% | UACC-62 melanoma -42.8% | LOX IMVI melanoma -21.4%
